# Source: PubChem BioAssay (EPA / NIEHS)
# Active and inactive are the calls of the source. How the source made its calls: active means hit-call score of the fitted dose curve at least 0.9, where 1 is the maximum; inactive means score below 0.9.
# Assays:
# [1] = APR_HepG2_CellCycleArrest_1hr: Apredica 1-hour HepG2 Assay for Cell Cycle Arrest (AID 2282666); conditions: high-content imaging, actives raise or lower the signal
# Outline: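 HepG2 cells exposed for 1 h to 0.39–200 uM compound (0.5% DMSO). Fixed, Hoechst-stained nuclei imaged by ArrayScan; DNA content quantified by Cell Cycle analysis; bidirectional fit against DMSO.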
# [2] = APR_HepG2_CellLoss_1hr: Apredica 1-hour HepG2 Assay for Cell Loss (AID 2282668); conditions: high-content imaging;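 further: curves fitted both ways against DMSO so gain or loss of cells counts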
# Outline: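 HepG2 cells were treated for 1 h with compound at 0.39–200 uM, in duplicate, in 0.5% DMSO. After formaldehyde fixation, Hoechst 33342-stained nuclei were imaged on an ArrayScan to count cells. Data were fitted bidirectionally versus DMSO.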
# [3] = APR_HepG2_MicrotubuleCSK_1hr: Apredica 1-hour HepG2 Assay for Microtubule CSK Stabilty (AID 2282669); conditions: HepG2 microtubule cytoskeleton imaging, actives raise or lower the signal
# Outline: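 HepG2 cells exposed 1 h to 0.39–200 uM compound (0.5% DMSO, duplicates), then formaldehyde-fixed, permeabilized and immunostained for alpha-tubulin with Hoechst nuclei. Imaged by ArrayScan high-content analysis; bidirectional fit versus DMSO.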
# [4] = APR_HepG2_NuclearSize_1hr: Apredica 1-hour HepG2 Assay for Nuclear Size (AID 2282670); conditions: high-content imaging, actives raise or lower the signal
# Outline: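 HepG2 cells dosed 1 hr with 0.39–200 uM compound (0.5% DMSO), formaldehyde-fixed, Hoechst 33342-stained and imaged at 20x; nuclear diameter from nuclear stain, fitted bidirectionally against DMSO.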
# [5] = APR_HepG2_p53Act_1hr: Apredica 1-hour HepG2 Assay for p53 Activation (AID 2282671); conditions: high-content imaging, actives raise or lower the signal
# Outline: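 HepG2 cells treated 1 h with compound at 0.39–200 uM (10 concentrations, duplicate) in 0.5% DMSO. Formaldehyde-fixed, permeabilised cells immunostained for p53 with Hoechst 33342; high-content imaging, bidirectional fit versus DMSO.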
# [6] = APR_HepG2_MitoticArrest_1hr: Apredica 1-hour HepG2 Assay for Mitotic Arrest (AID 2282672); conditions: high-content imaging, actives raise or lower the signal
# Outline: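 HepG2 cells exposed 1 hr to compounds at 0.39–200 uM (0.5% v/v DMSO final), then fixed in 3.7% formaldehyde and immunostained for phospho-histone H3 with Hoechst 33342. Mitotic arrest scored by automated fluorescence imaging, fitted bidirectionally versus DMSO.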
# [7] = APR_HepG2_P-H2AX_1hr: Apredica 1-hour HepG2 Assay for H2AX Phosphorylation (AID 2282673); conditions: high-content imaging, actives raise or lower the signal
# Outline: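 HepG2 dosed 1 hr at 0.39-200 uM (0.5% DMSO final), duplicate. Fixed in 3.7% formaldehyde, Triton permeabilized, immunostained for phospho-histone H2A.x (1:200) with Hoechst 33342; ArrayScan 20x imaging, bidirectional fit vs DMSO.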
# [8] = APR_HepG2_MitoMass_1hr: Apredica 1-hour HepG2 Assay for Mitochondrial Mass (AID 2282674); conditions: high-content imaging, actives raise or lower the signal
# Outline: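 HepG2 cells dosed 1 hr with 0.39-200 uM compound (0.5% DMSO), duplicate wells. Mitochondria stained with 250 nM MitoTracker Red CMXRos for 30 min before formaldehyde fixation, imaged at 20x by ArrayScan; bidirectional fit versus DMSO.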
# [9] = APR_HepG2_MitoMembPot_1hr: Apredica 1-hour HepG2 Assay for Mitochondrial Membrane Potential (AID 2282675); conditions: imaging, actives raise or lower the signal
# Outline: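 HepG2 cells dosed 1 hour with 0.39–200 uM compound in duplicate, 0.5% DMSO final. MitoTracker Red CMXRos (250 nM, 30 min) loaded before formaldehyde fixation; fluorescence quantified by high-content imaging, bidirectional fitting versus DMSO.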
# [10] = APR_HepG2_CellCycleArrest_24hr: Apredica 24-hour HepG2 Assay for Cell Cycle Arrest (AID 2282905); conditions: imaging, actives raise or lower the signal;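 further: cell cycle arrest scored as ratio of 2N to 4N nuclear DNA content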
# Outline: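 Cell cycle arrest is scored from nuclear DNA content measured by high-content imaging of Hoechst 33342-stained HepG2 cells following 24-hour treatment at ten concentrations up to 200 uM, with DMSO as baseline.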
# [11] = APR_HepG2_NuclearSize_24hr: Apredica 24-hour HepG2 Assay for Nuclear Size (AID 2282907); conditions: high-content imaging, actives raise or lower the signal
# Outline: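 Compounds in DMSO (final 0.5%) were added to human HepG2 hepatoma cells at ten concentrations up to 200 uM for 24 hr. Fixed nuclei were stained with Hoechst 33342, and nuclear diameter was quantified from automated images.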
# [12] = APR_HepG2_CellLoss_24hr: Apredica 24-hour HepG2 Assay for Cell Loss (AID 2282908); conditions: high-content imaging;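 on AC50: fit in both directions so a hit may be cell loss or gain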
# Outline: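 Cell number is quantified by fluorescence imaging of Hoechst 33342-stained nuclei following dosing at 0.39–200 uM in 0.5% DMSO. Curves are fitted in both directions from the DMSO baseline.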
# [13] = APR_HepG2_MicrotubuleCSK_24hr: Apredica 24-hour HepG2 Assay for Microtubule CSK Stabilty (AID 2282909); conditions: HepG2 microtubule cytoskeleton imaging, actives raise or lower the signal
# Outline: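 Steps: dose HepG2 for 24 h (0.39–200 uM, 0.5% DMSO); fix 30 min in 3.7% formaldehyde at room temperature; permeabilize; stain alpha-tubulin 60 min; image microtubule cytoskeleton at 20x. Signal change fitted in both directions relative to DMSO.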
# [14] = APR_HepG2_MitoticArrest_24hr: Apredica 24-hour HepG2 Assay for Mitotic Arrest (AID 2282910); conditions: high-content imaging, actives raise or lower the signal
# Outline: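 Compounds are dosed onto HepG2 cells across ten concentrations up to 200 uM for 24 hr. Cells are then fixed in 3.7% formaldehyde, permeabilised, and labelled for phospho-histone H3 and nuclei; images are scored by cell cycle analysis and fitted bidirectionally relative to DMSO.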
# [15] = APR_HepG2_MitoMembPot_24hr: Apredica 24-hour HepG2 Assay for Mitochondrial Membrane Potential (AID 2282911); conditions: imaging, actives raise or lower the signal
# Outline: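 HepG2, 24 hr dosing, 10 concentrations 0.39–200 uM, 0.5% DMSO final. Live-cell MitoTracker Red CMXRos 250 nM 30 min, then 3.7% formaldehyde fix. HCS fluorescence imaging, 20x; bidirectional fit vs DMSO baseline.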
# [16] = APR_HepG2_p53Act_24hr: Apredica 24-hour HepG2 Assay for p53 Activation (AID 2282913); conditions: high-content imaging, actives raise or lower the signal;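 further: p53 protein immunofluorescence averaged per cell in HepG2 with Hoechst nuclei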
# Outline: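 Read-out: Cy5 immunofluorescence for p53 in fixed, permeabilized HepG2, imaged by HCS with Hoechst-defined nuclei. Dosing was 24 hr at 0.39–200 uM in 0.5% DMSO. Curves were fitted bidirectionally relative to DMSO.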
# [17] = APR_HepG2_CellCycleArrest_72hr: Apredica 72-hour HepG2 Assay for Cell Cycle Arrest (AID 2282914); conditions: high-content imaging, actives raise or lower the signal
# Outline: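 HepG2, 72 hr exposure, 10-point 0.39–200 uM, duplicate, 0.5% DMSO final. Fix 3.7% formaldehyde 30 min RT, Triton X-100 0.5%, Hoechst 33342 2 ug/mL. ArrayScan 20x, six fields/well; DNA content per nucleus; bidirectional fit vs DMSO.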
# [18] = APR_HepG2_CellLoss_72hr: Apredica 72-hour HepG2 Assay for Cell Loss (AID 2282915); conditions: high-content imaging
# Outline: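 Cell number comes from Hoechst 33342-labelled nuclei, imaged at 20x after 3.7% formaldehyde fixation. Dosing was 0.39–200 uM, ten concentrations in duplicate, 0.5% DMSO final, for 72 h. Bidirectional fit relative to DMSO baseline.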
# [19] = APR_HepG2_MitoMass_24hr: Apredica 24-hour HepG2 Assay for Mitochondrial Mass (AID 2282912); conditions: high-content imaging, actives raise or lower the signal
# Outline: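 The liver line HepG2 was dosed in duplicate across a 0.39–200 uM series, with final DMSO held at 0.5% v/v, and harvested at 24 hr. High-content imaging measured mitochondrial dye staining.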
# [20] = APR_HepG2_StressKinase_1hr: Apredica 1-hour HepG2 Assay for Stress Kinase (AID 2282906); conditions: HepG2 stress kinase (phospho-c-Jun) imaging, actives raise or lower the signal
# Outline: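 HepG2 cells dosed 0.39-200 uM (0.5% DMSO) for 1 h, then formaldehyde-fixed. Stress kinase read by phospho-c-Jun immunofluorescence using high-content imaging; bidirectional fit vs DMSO.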
structure (smiles),measurement,setting,value
CSc1nnc(C(C)(C)C)c(=O)n1N,outcome,[1],inactive
same,outcome,[2],inactive
same,outcome,[3],inactive
same,outcome,[4],inactive
same,outcome,[5],inactive
same,outcome,[6],inactive
same,outcome,[7],inactive
same,outcome,[8],inactive
same,outcome,[9],inactive
same,outcome,[10],inactive
same,outcome,[11],inactive
same,outcome,[12],inactive
same,outcome,[13],inactive
same,outcome,[14],inactive
same,outcome,[15],inactive
same,outcome,[16],inactive
same,outcome,[17],inactive
same,outcome,[18],inactive
CCCCOC(=O)[C@@H](C)Oc1ccc(Oc2ccc(C#N)cc2F)cc1,outcome,[1],inactive
same,outcome,[2],inactive
same,outcome,[3],inactive
same,outcome,[4],inactive
same,outcome,[5],inactive
same,outcome,[6],inactive
same,outcome,[7],inactive
same,outcome,[8],inactive
same,outcome,[9],inactive
same,outcome,[11],inactive
same,outcome,[12],inactive
same,outcome,[14],inactive
same,outcome,[15],inactive
same,outcome,[19],inactive
same,outcome,[16],inactive
same,outcome,[17],inactive
same,AC50,[18],99.2 µM (active)
CCc1cnc(C2=NC(C)(C(C)C)C(=O)N2)c(C(=O)O)c1 (stereo unspecified),outcome,[1],inactive
same,outcome,[2],inactive
same,outcome,[3],inactive
same,outcome,[4],inactive
same,outcome,[6],inactive
same,outcome,[7],inactive
same,outcome,[8],inactive
same,outcome,[9],inactive
same,outcome,[10],inactive
same,outcome,[20],inactive
same,outcome,[11],inactive
same,outcome,[12],inactive
same,outcome,[13],inactive
same,outcome,[14],inactive
same,outcome,[15],inactive
same,outcome,[17],inactive
same,outcome,[18],inactive
O=[N+]([O-])c1cc(C(F)(F)F)c(Cl)c([N+](=O)[O-])c1Nc1ncc(C(F)(F)F)cc1Cl,outcome,[1],inactive
same,AC50,[2],94.8 µM (active)
same,outcome,[3],inactive
same,outcome,[4],inactive
same,outcome,[6],inactive
same,AC50,[7],21.6 µM (active)
same,AC50,[8],103 µM (active)
same,AC50,[9],15 µM (active)
same,AC50,[10],1.37 µM (active)
same,outcome,[11],inactive
same,AC50,[12],49.5 µM (active)
same,AC50,[13],1.14 µM (active)
same,outcome,[14],inactive
same,outcome,[15],inactive
same,outcome,[19],inactive
same,AC50,[17],0.676 µM (active)
same,AC50,[18],1.33 µM (active)
CN(C)C(=O)Nc1cccc(C(F)(F)F)c1,outcome,[1],inactive
same,outcome,[2],inactive
same,outcome,[3],inactive
same,outcome,[4],inactive
same,outcome,[5],inactive
same,outcome,[6],inactive
same,outcome,[7],inactive
same,outcome,[8],inactive
same,outcome,[9],inactive
same,outcome,[10],inactive
same,outcome,[11],inactive
same,outcome,[12],inactive
same,outcome,[13],inactive
same,outcome,[14],inactive
same,outcome,[15],inactive
same,outcome,[19],inactive
same,outcome,[16],inactive
same,outcome,[17],inactive
same,outcome,[18],inactive
CCC(=NOC/C=C/Cl)C1=C(O)CC(C2CCOCC2)CC1=O (stereo unspecified),outcome,[1],inactive
same,outcome,[3],inactive
same,outcome,[4],inactive
same,outcome,[5],inactive
same,outcome,[6],inactive
same,outcome,[7],inactive
same,outcome,[8],inactive
same,outcome,[9],inactive
same,outcome,[10],inactive
same,outcome,[20],inactive
same,outcome,[11],inactive
same,outcome,[12],inactive
same,outcome,[13],inactive
same,outcome,[14],inactive
same,outcome,[15],inactive
same,outcome,[16],inactive
same,outcome,[17],inactive
same,outcome,[18],inactive
CCOP(=S)(OCC)OC(Cl)C(Cl)(Cl)Cl (stereo unspecified),outcome,[1],inactive
same,outcome,[2],inactive
same,outcome,[3],inactive
same,outcome,[4],inactive
same,outcome,[5],inactive
same,outcome,[6],inactive
same,outcome,[7],inactive
same,outcome,[8],inactive
same,outcome,[9],inactive
same,outcome,[10],inactive
same,outcome,[11],inactive
same,AC50,[12],97.5 µM (active)
same,outcome,[13],inactive
same,outcome,[14],inactive
same,AC50,[15],151 µM (active)
same,outcome,[16],inactive
same,AC50,[17],165 µM (active)
same,AC50,[18],144 µM (active)
CN(C)[C@@H]1C(=O)C(C(N)=O)=C(O)[C@@]2(O)C(=O)C3=C(O)c4c(O)cccc4[C@@](C)(O)[C@H]3[C@H](O)[C@@H]12,outcome,[1],inactive
same,outcome,[2],inactive
same,outcome,[3],inactive
same,outcome,[4],inactive
same,outcome,[6],inactive
same,outcome,[7],inactive
same,outcome,[8],inactive
same,outcome,[9],inactive
same,outcome,[10],inactive
same,outcome,[20],inactive
same,outcome,[11],inactive
same,outcome,[12],inactive
same,outcome,[14],inactive
same,outcome,[15],inactive
same,outcome,[19],inactive
same,outcome,[17],inactive
same,outcome,[18],inactive
